Screening data as filed in PubChem.
The list is not random: actives were taken first. Their share in the collection is about 12%.
ROMK mod – human ROMK K+ channel modulation, primary screen. B-score at 10 µM. P48048. Tet-inducible ROMK, thallium flux fluorescence; actives lie on both sides. 130,000 compounds, 2% hits. AID 1918;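 active = signal ratio slope over the read window, or its plate-corrected B-score, at least 3 SD from the plate mean, either direction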;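 note: B-score of the F/F0 ratio slope over 7 to 12 s after thallium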
m-calpain inh – calpain II (pig) inhibition. purified calpain II, fluorogenic peptide substrate, 30 min. inhibition, % at 16 µM. 220,000 compounds, 0.37% hits. AID 1236;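 active = inhibition above about 50%, limit read from the data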
WT yeast gro inh – growth inhibition of WT yeast, mitochondrial fusion screen | inhibition, % at 10 µM | 190,000 compounds, 2.1% hits | AID 1362 | mitochondrial fusion phenotypic screen, WT strain; in the data active = inhibition above about 58%; tested in S. cerevisiae
KCC2 mod – modulates chloride dependent transport by human KCC2 | B-score of Tl+ flux slope (higher = more flux/activation; lower = inhibition) at 10 µM | 190,000 compounds, 2.2% hits | KCC2 cells, thallium flux FluoZin-2 fluorescence | AID 1456 | Q9H2X9;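 active = thallium flux slope and its plate-corrected score both differing from the plate sample mean at a set confidence after two filtering rounds, in either direction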;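 note: slope of fluorescence scaled to starting intensity during 10 to 20 s after thallium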
Target sequence (Q9H2X9 whole entry, looked up): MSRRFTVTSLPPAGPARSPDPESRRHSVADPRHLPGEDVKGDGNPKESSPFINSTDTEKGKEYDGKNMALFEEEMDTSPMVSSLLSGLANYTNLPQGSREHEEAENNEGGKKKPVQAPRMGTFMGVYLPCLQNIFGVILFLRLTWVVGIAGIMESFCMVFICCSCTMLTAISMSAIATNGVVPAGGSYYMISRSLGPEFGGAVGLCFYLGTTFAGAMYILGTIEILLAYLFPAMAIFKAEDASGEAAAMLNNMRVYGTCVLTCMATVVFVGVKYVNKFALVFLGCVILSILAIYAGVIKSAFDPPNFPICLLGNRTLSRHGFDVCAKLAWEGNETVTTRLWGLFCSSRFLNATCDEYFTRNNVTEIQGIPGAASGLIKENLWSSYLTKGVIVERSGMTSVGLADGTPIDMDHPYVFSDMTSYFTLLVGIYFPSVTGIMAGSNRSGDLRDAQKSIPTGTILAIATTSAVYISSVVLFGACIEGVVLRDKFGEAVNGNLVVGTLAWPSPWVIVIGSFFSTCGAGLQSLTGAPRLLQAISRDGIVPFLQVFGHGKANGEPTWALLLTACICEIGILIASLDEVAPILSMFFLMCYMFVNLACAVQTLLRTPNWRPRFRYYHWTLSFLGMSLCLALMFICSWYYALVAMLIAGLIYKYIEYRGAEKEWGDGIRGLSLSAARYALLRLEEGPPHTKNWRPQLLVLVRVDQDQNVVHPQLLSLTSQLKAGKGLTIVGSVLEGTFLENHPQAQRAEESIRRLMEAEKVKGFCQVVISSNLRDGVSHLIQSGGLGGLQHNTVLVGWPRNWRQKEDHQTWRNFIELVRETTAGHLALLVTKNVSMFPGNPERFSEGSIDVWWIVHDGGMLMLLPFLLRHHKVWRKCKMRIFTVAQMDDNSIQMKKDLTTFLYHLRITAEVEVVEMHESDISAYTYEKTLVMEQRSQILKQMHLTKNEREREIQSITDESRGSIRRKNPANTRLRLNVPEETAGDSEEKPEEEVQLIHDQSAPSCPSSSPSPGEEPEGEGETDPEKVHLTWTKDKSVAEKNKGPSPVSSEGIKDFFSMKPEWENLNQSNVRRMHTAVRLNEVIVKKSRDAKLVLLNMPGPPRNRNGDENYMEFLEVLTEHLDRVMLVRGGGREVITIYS
Lmaj promast – inhibitors of Leishmania major promastigote growth | Leishmania major promastigotes, resazurin fluorescence viability | inhibition, % at 10 µM | 200,000 compounds, 9% hits | AID 1063; in the data active = inhibition above about 50%;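 note: promastigotes grown with compound for 44 hours at 28 °C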
* = called active by the depositor; i = inactive; / = no result shown.

SMILES | ROMK mod | m-calpain inh | WT yeast gro inh | KCC2 mod | Lmaj promast
O=C(NCCc1ccccc1)C1CCN(C(=O)c2ccc([N+](=O)[O-])cc2)CC1 | -2.59 | 7.3 | -13.0 | 0.193 | -3.5
COc1ccc(OC)c(N(CC(=O)NCc2cccnc2)S(C)(=O)=O)c1 | / | 6.3 | 6.5 | / | -0.6
O=C(/C=C\Nc1ccc(S(=O)(=O)Nc2ncccn2)cc1)c1ccccc1 | -0.054 | -8.4 | / | 0.0583 | /
COc1cc(C)c(NC(=S)Nc2ccc(Cl)c(Cl)c2)cc1OC | / | 6.5 | 79.5* | 0.877 | 10.6
O=S(=O)(Nc1ccc(S(=O)(=O)Nc2cccc3ccccc23)cc1)c1ccccc1 | -0.238 | -11.6 | -6.3 | -2.09 | 0.2
Cn1c(=O)c2c(nc(-n3ccnc3)n2Cc2ccc(Cl)cc2Cl)n(C)c1=O | -0.864 | 2.9 | -6.2 | / | 83.7*
Cc1cc(C(=O)NCCC2=CCCCC2)ccc1[N+](=O)[O-] | -1.32 | 16.2 | 16.2 | -1.74 | 29.8
C(=N\N1CCN(C2c3ccccc3-c3ccccc32)CC1)/c1ccccn1 | / | 6.1 | 66.7* | 0.851 | -3.3
CCOC(=O)C(O)(C1C(=O)CC(C)(C)CC1=O)C(F)(F)F (stereo not given) | 0.334 | -11.7 | 9.3 | / | -4.3
Cc1cc(C)c2sc(N(CCN(C)C)C(=O)c3c(F)cccc3F)nc2c1 | -0.459 | -12.7 | 61.9* | -0.316 | 25.5
CCOc1ccc(CC2c3cc(OCC)c(OCC)cc3CCN2C(=O)c2cc(OC)c(OC)c(OC)c2)cc1OCC (stereo not given) | 0.567 | -36.0 | 13.1 | / | 54.7*
O=C(NC(=O)c1ccc(Cl)cc1)Nc1cc(N2CCCCC2)ncn1 | / | / | / | / | -1.2
Cc1ccc(Cn2ncn3c(cc4ccccc43)c2=O)cc1 | -0.798 | / | 6.0 | 0.217 | 4.7
CCC(C)Oc1cccc(C(=O)Nc2ccccc2N2CCOCC2)c1 (stereo not given) | / | 13.5 | 33.8 | 0.0338 | -1.5
COc1cccc(C(=O)O/N=C(\N)c2ccncc2)c1 | / | -11.1 | 29.3 | -0.152 | 1.6
Cc1nn(Cc2ccc(Cl)cc2)c(C)c1NC(=O)C(c1ccccc1)c1ccccc1 | / | 18.2 | 31.4 | -0.0845 | 99.4*
COc1ccc(C(NC(=O)c2c(F)c(F)c(F)c(F)c2F)c2ccccc2)cc1 (stereo not given) | / | 17.3 | 29.0 | -1.02 | 94.9*
N=c1n(CCN2CCCCC2)c2ccccc2n1CC(=O)c1ccc(Cl)c(Cl)c1 | / | 8.7 | / | -0.0628 | /
CC(=O)c1ccc(OCC(O)CN2CC(C)OC(C)C2)cc1 (stereo not given) | / | -16.9 | -9.6 | 0.843 | 36.8
Cc1ccc(N2C(=O)CC(N3CCN(C4CCc5ccccc5C4)CC3)C2=O)cc1 (stereo not given) | -1.31 | 6.7 | 0.9 | 0.182 | 87.2*
N/C(Cc1ccc(Cl)cc1)=N\OC(=O)C1CCCCC1 | -2.1 | 9.3 | -7.5 | -0.243 | 72.6*
O=C1CCCC2=C1C(c1ccc(Cl)cc1)C1C(=O)c3ccccc3C1=N2 (stereo not given) | / | -24.3 | 3.3 | -2.73 | 57.0*
COc1ccc(N2CCN(CC(=O)Nc3c(C)cc(C)cc3C)CC2)cc1 | / | -30.8 | 16.6 | / | 78.9*
Cc1cccc(C(=O)NCCc2ccc(S(N)(=O)=O)cc2)c1[N+](=O)[O-] | / | 2.5 | -0.9 | 1.18 | 87.4*
Cc1onc(-c2ccccc2Cl)c1C(=O)N(Cc1nc(-c2ccccc2)no1)C1CCCCC1 | / | 44.1 | 44.2 | / | 53.9*
SMILES | ROMK mod | m-calpain inh | WT yeast gro inh | KCC2 mod | Lmaj promast
O=C(O)CCC(=O)Nc1ccc(C(=O)OCC(=O)c2ccc(Cl)cc2Cl)cc1 | 0.703 | -54.5 | 7.2 | -0.0294 | -21.9
Cc1ccc(S(=O)(=O)N2CCCCC2)cc1NC(=O)Cn1c(=O)cnc2ccccc21 | 0.586 | -33.1 | -0.5 | -0.382 | 13.3
COc1ccc(CN2CCN(C3CCSCC3)CC2CCO)c(C)c1C (stereo not given) | -0.597 | 25.9 | 1.8 | 0.519 | 87.6*
CCn1c(SCc2ccc(C)cc2)nnc1C1CCN(S(=O)(=O)c2ccc(OC)cc2)CC1 | / | 2.8 | -17.4 | / | 4.7
CCOC(=O)c1ccccc1NC(=O)c1cn(-c2ccc(OC)cc2)c(=O)c2ccccc12 | 0.392 | -9.1 | 24.2 | -0.347 | 92.3*
CCOC(=O)C(CC)(CCC(=O)O)c1csc(N)n1 (stereo not given) | 0.524 | -32.2 | -3.3 | / | -3.7
COc1ccc(-c2csc(Nc3ccccc3)[n+]2CC(O)c2ccc([N+](=O)[O-])cc2)cc1 (stereo not given) | / | 19.1 | / | -0.443 | /
COc1ccc(-n2nc([N+](=O)[O-])c(=NCCc3ccccc3)n2O)cc1 | -0.127 | 7.3 | 5.1 | -0.431 | 96.0*
CC(Oc1ccc(Br)cc1)c1nc2c3ccccc3nc(=S)n2[nH]1 (stereo not given) | 2.91* | -51.7 | 62.6 | 26.3* | 0.4
Cc1cccc(NC(=S)NC(=O)c2cc(-c3ccccc3)nc3ccccc23)c1 | / | -9.0 | -1.3 | 8.49* | 11.0
CCOC(=O)c1c(C)nc2sc3c(=O)n(-c4ccc(C(C)=O)cc4)cnc3c2c1-c1ccc(Cl)cc1 | -0.0378 | -116.8 | 9.7 | -0.784 | 48.7
CC(=O)N(C)C1=C(N2CCOCC2)C(=O)c2ccccc2C1=O | -0.277 | 7.3 | 16.2 | / | 94.9*
CN1C(=O)/C(=C/c2cc(N=Nc3ccccc3)ccc2O)SC1=S | / | -77.0 | 96.1* | / | -18.8
CCCCC(=O)NC(c1cccs1)c1cc(Cl)c2cccnc2c1O (stereo not given) | 0.899 | -12.7 | -16.3 | 0.866 | 98.5*
COc1ccc(-c2ocnc2C(=O)NCc2nn(-c3ccccc3)nc2C)cc1 | / | 8.3 | / | / | /
Nc1cc(Cl)nc(N/N=C/c2c(O)ccc3ccccc23)n1 | / | -6.3 | 13.3 | -0.0936 | 91.0*
Cc1cc(NC(=O)C2CCCCC2)nc2c1c(=O)oc1ccccc12 | 0.184 | 28.2 | 80.5* | / | 12.8
CC(C)C(NC(=O)C12CC3CC(CC(C3)C1)C2)C(=O)O (stereo not given) | 0.169 | -31.7 | -34.7 | -0.97 | 52.1*
CN(C)C(=O)c1cn(-c2ccccc2)nc1-c1cccs1 | -0.153 | -19.5 | 5.5 | 1.22 | 54.0*
CCO[C@H]1OC(C(=O)Nc2ccccc2)=C[C@@H](c2ccc(Br)cc2)[C@@H]1CCCO | / | 13.1 | 65.4* | -0.687 | 46.0
CCOC(=O)c1c(NC(NC(C)=O)C(Cl)(Cl)Cl)sc2c1CCCC2 (stereo not given) | 0.187 | 2.9 | 67.5* | -0.104 | 26.5
COc1cccc(OCCCCCN2CCOCC2)c1 | / | -16.1 | 13.6 | -0.83 | 98.7*
CCS(=O)(=O)NCC(c1cccnc1)N1CCN(c2ccccc2F)CC1 (stereo not given) | 0.619 | 7.8 | 15.6 | / | 78.5*
COc1ccc(-c2[nH]ncc2CNCC(C)(C)N2CCOCC2)cc1F | 0.31 | -5.9 | -3.2 | 0.791 | 3.6
Cc1ccc(-c2nnc(N3CCC(C)CC3)c3ccccc23)cc1C | -1.22 | 13.4 | 82.2* | -1.66 | 41.3
Cc1ccc(CN2CCN(Cc3ccccc3)C(CCO)C2)s1 (stereo not given) | -0.739 | 23.3 | -2.5 | / | -3.0
CN(C)S(=O)(=O)c1ccccc1N=C=S | / | -2.9 | / | 0.313 | /
